# PGE2 EP2 inh: inhibitors of human EP2 prostaglandin E2 receptor; P43116; C6 glioma cells expressing human EP2, cAMP TR-FRET; cells stimulated with saturating PGE2; inhibition, % at 25 µM; actives 0.52% (n = 260,000);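 active = percent inhibition above 40 after rounding to a whole number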;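 note: rat C6 glioma host cells with rolipram phosphodiesterase inhibitor present; the protocol text gives 20 µM as final concentration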
# Target sequence (P43116 whole entry, looked up): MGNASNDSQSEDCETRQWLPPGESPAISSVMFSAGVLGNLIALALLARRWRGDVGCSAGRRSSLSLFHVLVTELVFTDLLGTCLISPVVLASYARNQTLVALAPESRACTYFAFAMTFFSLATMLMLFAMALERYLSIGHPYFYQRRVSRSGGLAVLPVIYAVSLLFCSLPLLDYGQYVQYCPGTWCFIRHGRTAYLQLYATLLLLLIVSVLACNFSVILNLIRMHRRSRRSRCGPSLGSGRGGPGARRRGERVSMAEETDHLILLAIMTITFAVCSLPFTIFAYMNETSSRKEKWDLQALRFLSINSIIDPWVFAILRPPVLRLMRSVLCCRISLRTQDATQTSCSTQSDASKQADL
# EP2 modulator: modulators of human EP2 prostaglandin E2 receptor; P43116; EP2-expressing cells, cAMP HTRF FRET, PGE2 co-stimulation; induction, % at 25 µM; actives 0.83% (n = 260,000); AID 940;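 active = compounds whose cAMP rise, as percent of the full-agonist control response, exceeds 60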;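 note: rat C6 glioma line stably carrying human EP2 under a CMV promoter; the protocol text gives 20 µM as final concentration; 100% = response of wells given 1 µM PGE2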
# CHT inh: human CHT choline transport inhibition; Q9GZV3; CHT-expressing cells, membrane potential dye, choline response; active compounds read low; B-score at 10 µM; AID 488975; actives 0.86% (n = 310,000);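 active = B-score over 3 SD under the library average, and starting fluorescence ratio not unusually high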;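 note: choline stimulus applied at its EC90 after an EC20 pre-addition; B-score computed on integrated fluorescence ratio after choline addition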
# CHT allo act: human CHT allosteric activation; Q9GZV3; CHT-expressing cells, membrane potential dye, choline EC20; active compounds read high; LV-AA mutant CHT in HEK293 cells; B-score at 10 µM; actives 0.49% (n = 310,000);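 active = initial fluorescence not abnormally high and integrated response B-score, plate-corrected, over 3 SD above library mean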
# CHT block conf: human CHT inhibition, confirmatory screen; shares compounds with CHT inh; CHT-expressing cells, choline membrane potential dye; LV-to-AA substituted CHT, HEK293 cells; CHT activity remaining % of control (active compounds read low), % at 10 µM; actives 70% (n = 2,400);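 active = choline transporter activity left, mean of duplicates at 10 µM, below buffer-only control mean minus 3 SD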;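 note: depolarization triggered by choline at its EC90 following an EC20 pre-addition; 0% = hemicholinium-3 full block and 100% = buffer-only control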
# HEK293 MPD ctr: CHT inhibitor counter-screen hit in parental HEK293 cells; shares compounds with CHT inh; membrane potential dye, choline response; active = decrease or increase beyond buffer ±3SD; membrane potential ratio readout (active if shifted either direction beyond buffer ±3SD; no single direction) at 10 µM; actives 4% (n = 2,400); AID 493222;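 note: parental cells lack the transporter so any hit is non-specific; ratio is peak minus trough fluorescence over baseline after EC90 choline challenge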
# The depositor's hits bear a star; i = inactive; / = not tested or not shown; ! = a repeat was not active. Compounds with a hit are over-represented: about 2.1% of the library has one in this group of screens.
SMILES,PGE2 EP2 inh,EP2 modulator,CHT inh,CHT allo act,CHT block conf,HEK293 MPD ctr
CCC(=O)Nc1cccc(NC(=O)CSc2nc3c(c(=O)n(C)c(=O)n3C)n2C(C)C)c1,15,-14,/,/,/,/
CCOCCCN(C)C1CCN(C(=O)c2oc3ccccc3c2NC(=O)c2cccc([N+](=O)[O-])c2)CC1,/,/,-6.3*,i,38%*,4.3*
Cc1ccc(S(=O)(=O)CC(O)COc2ccc(F)cc2Cl)cc1 (configuration not stated),7,-22,-6.6*,i,54%*,i
O=[N+]([O-])c1ccc(N2CCCCC2)nc1,/,/,-5.8*,i,60%*,i
Cc1ccc(CNC(=O)C2CC2c2ccccc2)cc1 (configuration not stated),10,22,i,i,/,/
CCCCCNC(=O)c1ccc2c(=O)[nH]c3c(C(=O)NCC4CCCO4)sc(=S)n3c2c1 (configuration not stated),6,-23,-7.8*,i,35%*,i
CCOCCCN(C)C1CCN(C(=O)c2oc3ccccc3c2NC(=O)Cc2ccc([N+](=O)[O-])cc2)CC1,/,/,i,i,/,/
Cc1cc2cc3c(cc2n2c(SCC(=O)Nc4nc(-c5ccccc5)cs4)nnc12)OCCO3,21,-1,/,/,/,/
N#C/C(=N\Nc1cccc(C(F)(F)F)c1)C(=O)c1ccsc1,9,-22,-10*,i,35%*,i
CCCN1Cc2cccc(C(=O)NCc3ccccc3OC)c2C1=O,2,18,-5.3*,i,71%*,i
CN1CCCN(c2ncnc3scc(-c4ccc(F)cc4)c23)CC1,6,17,-10*,i,24%*,i
O=C(CSc1nnc(-c2ccc(F)cc2)o1)Nc1ccccc1O,8,-73,/,/,/,/
CCC(C)(C)NC(=O)C(c1sccc1C)N(C(=O)c1csnn1)c1ccc(C)cc1 (configuration not stated),8,27,/,/,/,/
CC1C(=O)N(c2ccc(S(=O)(=O)N(C)C)cc2)C1(/C=C/c1ccccc1)C(=O)NC1CCCC1 (configuration not stated),3,29,-6.8*,i,i,i
CCOc1ccccc1NC(=O)CN1CCC(n2cnc3cccnc32)CC1,/,-26,/,/,/,/
O=C(O)/C(=C\c1ccccc1OC(F)F)Sc1nnc(-c2ccc(F)cc2)o1,3,10,-5.6*,i,31%*,i
O=C(Nc1ccc(S(=O)(=O)NC2=NCCCCC2)cc1)c1ccc(Cl)cc1Cl,/,/,-12*,i,-7.3%*,i
Cc1c(C#N)c(NC(=O)CCl)n(Cc2cccs2)c1C,3,-16,-6.1*,i,i,i
CCn1c(N2CCN(S(=O)(=O)c3ccc(OC)cc3)CC2)nc2ccccc21,/,/,-7.9*,i,71%*,i
CCOc1cccc(C2CC(=O)Nc3cc(OC)c(OC)cc32)c1 (configuration not stated),/,/,-6.7*,i,i,i
CC1(C)COCN1S(=O)(=O)c1ccc(C(=O)Nc2nnc(-c3ccc(Cl)s3)o2)cc1,/,7,-5.8*,i,50%*,i
Cc1nc(N)sc1C(N)=O,13,1,/,/,/,/
Cc1nc2ccc(NC(=O)CN3CCC(O)(c4ccccn4)CC3)cc2[nH]1,/,-16,/,/,/,/
Cc1nc(SCc2ccccc2)nc2c1CCCC2,13,54,/,/,/,/
CCc1ccc(OCc2n[nH]c(=S)n2Cc2ccccc2)cc1,4,31,-6.5*,i,68%*,i
SMILES,PGE2 EP2 inh,EP2 modulator,CHT inh,CHT allo act,CHT block conf,HEK293 MPD ctr
CCN(CC)c1nc(-c2ccccc2)nc2ccccc12,/,/,i,i,/,/
Cc1ccc(/C=N/N2CCN(Cc3ccccc3)CC2)o1,10,-25,i,i,/,/
CCOC(=O)N1CCN(C(=O)c2ccc3nc(N4CCC(C)CC4)sc3c2)CC1,11,7,-7.2*,i,69%*,i
Cc1c(Cl)cccc1NC(=O)C1CCCO1 (configuration not stated),11,-9,/,/,/,/
COc1c(Cl)cc(Cl)cc1C1C(C#N)=C(N)OC2=C1C(=O)CC(C)(C)C2 (configuration not stated),9,25,/,/,/,/
Cc1cc(C)c(C#N)c(SCS(=O)Cc2ccccc2)n1 (configuration not stated),5,-34,-5.9*,i,i,i
CSc1nc2ncc3c(n2n1)CC1c2ccccc2CCN1C3=O (configuration not stated),2,9,i,i,/,/
CSc1nc(NCC(C)C)c2c3c(sc2n1)CN(C)CC3,9,-8,i,i,/,/
CCCc1cc(=O)n2[nH]c(C)c(-c3ccccc3)c2n1,12,2,-5.8*,i,i,i
CCOc1ccc2[nH]c(=O)c(C(c3nnnn3C3CCCCC3)N3CCCC3)cc2c1 (configuration not stated),11,-7,/,/,/,/
CC(C)NCC(O)c1ccc2ccccc2c1 (configuration not stated),10,8,i,i,/,/
C#CC[N+]1(CC#Cc2ccc(C)cc2)CCCCC1,6,29,-7*,i,43%*,i
CCc1ccc(CN2CCc3c(nc(N4CCC(C)CC4)[nH]c3=O)C2)cc1,/,-8,/,/,/,/
O=C(C1CC(=O)N(C2CCCC2)C1)N1CCC(Cc2ccccc2)CC1 (configuration not stated),9,17,-5.8*,i,55%*,i
Cc1ccc(NC(=S)Nc2ccc(F)cc2)cc1C,/,/,-8.8*,i,65%*,i
CCc1nnc(NC(=O)c2nc(S(=O)(=O)Cc3cccc(C)c3)ncc2Cl)s1,/,/,-6.1*,i,30%*,i
Cn1c(=O)c2c(nc(N3CCOCC3)n2CCC#N)n(C)c1=O,10,-2,/,/,/,/
COc1ccc([N+](=O)[O-])c(S(=O)(=O)c2ccc(Cl)cc2)n1,11,-72,-6.6*,i,48%*,i
O=C(Nc1ccccc1)c1cccc(N2C(=O)C3C4C=CC(C4)C3C2=O)c1 (configuration not stated),/,/,i,i,/,/
CCN(CC)S(=O)(=O)c1ccc(NC(=O)c2c(-c3ccccc3Cl)noc2C)cc1,12,7,/,/,/,/
CC1CCc2cc(F)cc3c(O)c(C(=O)NCCN(C)C)c(=O)n1c23 (configuration not stated),/,/,i,i,/,/
CCC(C)Nc1nc2c(c(=O)[nH]c(=O)n2C)n1CCC(C)C (configuration not stated),15,7,-8.3*,i,i,i
O=C(NCCNCc1ccccc1Cl)c1cccs1,12,-12,/,/,/,/
COCCCNC(=O)c1ccc(OC)c(OC2CCN(C(C)C)CC2)c1,/,/,-6*,i,36%*,i
CN[C@H]1CC[C@@H](c2ccc(Cl)c(Cl)c2)c2ccccc21,27,-33,-6.8*!,i,i,i
CCCc1n[nH]c(=S)n1Cc1ccco1,9,19,i,i,/,/
CC1=NN(c2ccc(Cl)c(C(=O)O)c2)C(=O)C1,1,18,i,i,/,/
